The structures appear in SMILES notation. Screen size: about 350,000 compounds; about 450 (0.13%) were called active. The rule behind the calls is not given here. Not all results are given here. Potency and affinity values are given separately.

This assay in a line: inhibitors of VEEV TC-83 cytopathic effect, confirmation, Vero cells (AID 588727). Particulars: VEEV TC-83 cytopathic effect inhibition, at 20 µM; stronger effect = higher value unless noted. On the technique in general: Protection from cytopathic effect is a common read-out in antiviral testing.
Turning to `OCC1CCCCN1C(=S)NCc1ccco1` (configuration not stated), the inhibition (commonly how much of the control response was suppressed) is 2.33% (inactive).
To `O=C(NNC(=O)c1ccc2ccccc2c1)c1cccc(F)c1` belongs 0.5% (inactive).
The value for `COc1ccccc1NS(=O)(=O)c1ccc(C(=O)N2CCN(c3ccccn3)CC2)cc1` was 12.1% (inactive); that for `COc1cc2cc(CN(CCO)S(=O)(=O)c3ccccc3)c(=O)[nH]c2cc1OC` was 2.19% (inactive); that for `CCOC(=O)C(CC)n1cnc2sc3c(c2c1=O)CCC3` (configuration not stated) was 2.46% (inactive).
The value for `COc1ccc(/C=C/C(=O)c2cc(Cl)cc(Cl)c2O)c(OC)c1` was 0.43% (inactive); that for `CCNc1ccc(Br)cc(C(=O)/C=C/c2ccccc2Cl)c1=O` was 2.29% (inactive).
As for `CN(C)/C=C/C(=O)/C=C/c1ccc(Cl)cc1Cl`, the inhibition result is “inactive”.
To `CCc1ccc(/C=C/C(=O)c2cc(Br)ccc(=O)c2O)cc1` belongs 2.12% (inactive); to `CC(=O)Nc1ccc(S(=O)(=O)Nc2ccc3c(c2)OCO3)cc1`, “inactive”; to `Cc1ccc(-c2cc(C(=O)NCCCn3ccnc3)c3ccccc3n2)s1`, 10.3% (inactive).
To `CC(OC(=O)Cn1cnc2ccccc2c1=O)C(=O)N(C)c1ccccc1` (configuration not stated) belongs 1.86% (inactive); to `Cc1cc(SCC(=O)c2cc3ccccc3o2)nc2ccccc12`, “inactive”; to `COc1ccc(NC(=O)CSc2nc3ccccc3c(=O)n2CCC(=O)N2CCCCC2)cc1`, 10.7% (inactive).
To `CCN(C(=O)c1cccc(Br)c1)c1ccccc1` belongs 1.28% (inactive); to `CCn1c(-c2nonc2NC(=O)c2ccccc2)nc2ccccc21`, “inactive”; to `N#CCCn1c(-c2nonc2NC(=O)c2ccccc2Cl)nc2ccccc21`, “inactive”.
As to `CCC(=O)Nc1nonc1-c1nc2ccccc2n1CC(C)C`, the inhibition is 0.38% (inactive).
The value for `CC(=O)Nc1nonc1-c1nc2ccccc2n1CCC(C)C` was 2.19% (inactive); that for `CCOc1ccccc1Nc1ccnc2cc(Cl)ccc12` was 0.76% (inactive); that for `C=C1CCN([C@@H](Cc2ccccc2)C(=O)NC2CCN(Cc3ccccc3)CC2)S(=O)(=O)c2ccccc21` was “inactive”.
For the compound `CCCN1C2CCCC1CC(NC(=O)c1ccc(Br)cc1)C2` (configuration not stated), the inhibition was 0.23% (inactive).
The value for `CCN(CC)S(=O)(=O)c1ccc(Cl)c(C(=O)OCC(=O)c2c(N)n(C)c(=O)n(C)c2=O)c1` was 2.96% (inactive); that for `COCCCNC(=O)c1cc(C(=O)Cc2ccccc2)c[nH]1` was 0.38% (inactive); that for `O=C(CCn1c(=S)oc2ccccc21)Nc1cccc(O)c1` was 1.38% (inactive).
For `COc1ccc(C2c3[nH]c4ccccc4c3CCN2C(=O)c2cn3ccccc3n2)c(F)c1` (configuration not stated), the inhibition is 8.94% (inactive).
To `COc1ccc(C2c3[nH]c4ccccc4c3CCN2C(=O)c2ccc(=O)n(C)n2)c(F)c1` (configuration not stated) belongs 1.1% (inactive).
With `CCC(CC)c1nc(C(N)=O)c2[nH]c(=O)n(-c3ccc(OC)c(OC)c3)c2n1`, the inhibition is 1.45% (inactive).
To `NNc1nc(-c2ccccc2)cc(-c2ccc(Br)cc2)n1` belongs 7.9% (inactive).
The value for `CN1OC[C@@H]2CN(C(=O)C(C)(C)C)[C@H](c3cccc(Br)c3)C[C@@H]21` was “inactive”; that for `c1ccc2c(-c3cc(C4CCNCC4)[nH]n3)cccc2c1` was 6.53% (inactive).
For `Clc1ccc(-c2cc(C3CCNCC3)[nH]n2)cc1`, the inhibition was 0.74% (inactive).
The value for `CC(OC(=O)c1cc(S(=O)(=O)N2CCOCC2)ccc1F)C(=O)NCC1CCCCC1` (configuration not stated) was 0.1% (inactive).
To `O=C(N/N=C/c1cccnc1)c1ccc(NC(=O)c2ccccc2Cl)cc1` belongs 1.2% (inactive); to `O=C(NCCN1CCN(C(=O)c2cccc(OC(F)F)c2)CC1)c1cccc(OC(F)F)c1`, 0.88% (inactive).
To `O=C(N[C@@H]1CCC(=O)N(CC[C@H](Sc2ccc(Br)cc2)c2ccccc2)CC1)OCc1ccccc1` belongs 1.21% (inactive); to `Cc1ccc(-c2csc(NC(=O)/C=C/c3cccs3)n2)cc1C`, 7.86% (inactive).
`O=C(/C=C/c1cccs1)Nc1nc(-c2ccccc2)cs1`: the inhibition was 10.2% (inactive).
As to `COc1ccc(OC)c(/C=N/n2c(COc3ccccc3)n[nH]c2=S)c1`, the inhibition was 1.2% (inactive).
The value for `Cc1sc(NC(=S)NC(=O)c2ccco2)c(C#N)c1C` was 0.86% (inactive); that for `Cc1sc(NC(=S)NC(=O)c2ccccc2)c(C#N)c1C` was 1.72% (inactive); that for `Cc1cccc(S(=O)(=O)N(C)C[C@H]2OCc3cn(nn3)CCCC(=O)N([C@@H](C)CO)C[C@@H]2C)c1` was 0.62% (inactive).
In the case of `O=S(=O)(c1ccc(F)cc1)N1CCC2(CC1)OCCO2`, the inhibition is 0.49% (inactive).
The value for `COC(C[C@H](O)C[C@H](O)[C@@H](C)OCc1ccccc1)OC` was 0.19% (inactive); that for `CCn1c(C)nc2cc(C(=O)OCCC(F)(F)F)ccc21` was 8.24% (inactive).
Consider `CCn1c(C)nc2cc(C(=O)OC)ccc21`, for which the inhibition was 0.32% (inactive).
The value for `Cc1cc(C)nc(NS(=O)(=O)c2ccc(NC(=O)c3ccc(N4C(=O)CCC4=O)cc3)cc2)n1` was “inactive”; that for `Nc1ccn([C@@H]2O[C@H](CO)[C@@H](O)[C@H]2O)c(=O)n1` was 0.98% (inactive).
Regarding `Nc1ccn([C@@H]2O[C@H](CO)[C@@H](O)[C@@H]2O)c(=O)n1`, the inhibition result was “inactive”.
With `CNC(=S)N(Cc1ccccc1)Cc1cccnc1`, the inhibition was 3.13% (inactive).
To `CCOC(=O)c1c(NC(=O)CSc2nnc(-c3ccccc3)o2)sc(C(C)=O)c1C` belongs 2.08% (inactive); to `CC(OC(=O)/C=C/c1cccc(C(F)(F)F)c1)C(=O)NC1CCCCC1C` (configuration not stated), 3.48% (inactive); to `CNC(=O)C(=O)Nc1ccc(C)cc1C`, 0.04% (inactive).
The value for `Cc1ccc(NC(=O)/C(C#N)=N/Nc2ccc(C(=O)O)cc2)c(C)c1` was 1.78% (inactive); that for `C/C(=N\N=C1\NC(=O)C(Cc2ccccc2)S1)c1ccccc1` (configuration not stated) was 1.26% (inactive); that for `CC(C)=N/N=C1/NC(=O)C(Cc2ccccc2)S1` (configuration not stated) was 2.54% (inactive).
To `CCOC(=O)c1ccc(CC2S/C(=C(\C#N)C(C)=O)NC2=O)cc1` (configuration not stated) belongs 1.08% (inactive).
Take `CC(=O)/C(C#N)=C1\NC(=O)C(Cc2ccc(F)cc2)S1` (configuration not stated): the inhibition was 9.23% (inactive).
The value for `CN1CCN(c2nc3cc(N4CCOCC4)ccc3s2)CC1` was “inactive”; that for `CN1CCN(c2ccc3nccnc3c2)CC1` was 0.19% (inactive); that for `O=C1CNC(=O)/C(=C\c2ccc(F)cc2)N1` was “inactive”.
To `CCOC(=O)COc1cc2c3c(c(=O)oc2cc1C)CCCC3` belongs 1.83% (inactive).

Values taken from PubChem BioAssay AID588727 (Southern Research Specialized Biocontainment Screening …, 2011).
